Among all 310,000 compounds or so, about 3,900 (1.3%) were called active. This is one part of a sample in which actives are shown more often than they occur.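 The calls were made as follows: active = calcium-response B-score plate-corrected more than 3 library SD below zero, starting fluorescence within 5 deviations, no agonist response on first addition; inactive = the rest.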 A structure can be active in one record and inactive in another.

For the test, the target named is Mas-related G-protein coupled receptor member X1 (Homo sapiens) (UniProt Q96LB2). Put plainly: blockade of BAM8-22-evoked MrgX1 calcium response – HEK293 cells, Fluo-4 calcium flux, primary screen (AID 588676).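 As to B-score: peak minus trough fluorescence over baseline after final BAM8-22 challenge near maximal dose.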 Particulars: Fluo-4, BAM8-22 antagonism, at 10 µM; stronger effect = lower value. (Calcium assays in cells follow changes in intracellular calcium, usually with a dye or a luminescent sensor.)
Sequence of Mas-related G-protein coupled receptor member X1 (Homo sapiens) (Q96LB2 whole entry, looked up): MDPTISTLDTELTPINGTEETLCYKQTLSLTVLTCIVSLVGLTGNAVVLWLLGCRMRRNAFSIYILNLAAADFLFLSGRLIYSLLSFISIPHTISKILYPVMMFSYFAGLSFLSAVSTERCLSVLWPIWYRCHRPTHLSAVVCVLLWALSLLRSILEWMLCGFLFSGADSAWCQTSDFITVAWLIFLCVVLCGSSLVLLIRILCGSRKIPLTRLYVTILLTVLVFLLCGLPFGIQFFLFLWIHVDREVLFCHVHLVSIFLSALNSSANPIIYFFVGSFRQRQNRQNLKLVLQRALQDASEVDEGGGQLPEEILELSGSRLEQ
Consider `Cc1ccc(NC(=O)CN2CCC3(O)CCCCC3C2c2ccc3c(c2)OCO3)c(C)c1` (centres undefined), for which the B-score entry was “inactive”.
Still for that read-out and setting: as for `CCOc1cc(C(=O)Nc2ncccn2)cc(OCC)c1OCC`, the entry is “inactive”; as for `O=C(O)CSC(NC(=O)c1cccnc1)(C(F)(F)F)C(F)(F)F`, -5.59 (active); as for `COc1ccccc1C(=O)NNC(=O)CCN1C(=O)/C(=C\c2ccccc2)SC1=S`, “inactive”.
For `Cc1ccn2c(=O)nc(SCC(=O)NCc3ccc(F)cc3)nc2c1`, the B-score entry was “inactive”.
Consider `Cc1cccc(N(CC(=O)Nc2ccc(-c3nc4ccc(C)cc4s3)cc2)S(C)(=O)=O)c1`, for which the B-score entry is “inactive”.
Take `C=CCSc1nc(Cc2ccc(Cl)cc2)nc2ccccc12`: the B-score was -5.91 (active).
On the same count and under the same terms, as for `CCOc1ccc(C(C)=O)cc1COC(=O)CN1C(=O)NC2(CCCC2)C1=O`, the entry is “inactive”; as for `COc1ccccc1NC(=O)CCC(=O)OC(C)C(=O)c1ccccc1` (centres undefined), “inactive”.
The same measure, in the same setting: next, `O=C(NCc1ccc2c(c1)OCO2)c1sccc1Br`: “inactive”.
Same read-out and setting: next, `C=C(C)C1CC=C(C)/C(=N\NC(=O)CNc2ccccc2OC)C1` (centres undefined): -6.1 (active); `CCOCCCNC(=O)C1(O)c2cc(Br)ccc2NC(=O)N1c1ccc(C)c(C)c1` (centres undefined): “inactive”; `CCOc1ccc(C)cc1S(=O)(=O)NC1CCCCCC1`: “inactive”.
Regarding `CC1(C)Cc2cccc(OCC(=O)Nc3nccs3)c2O1`, the B-score entry is “inactive”.
On the same count and under the same terms, next, `COCCn1c(C)cc(C(=O)COC(=O)/C=C/c2cccc(OC)c2)c1C`: “inactive”.
`CCc1cc2c(SCC(=O)Nc3ncc(Cl)c(C)c3Cl)ncnc2s1`: the B-score was -4.97 (active).
As to `CCOC(=O)[C@H]1CCC[C@@H](NS(=O)(=O)c2ccc(NC(C)=O)cc2)C1`, the B-score entry was “inactive”.
Still for that read-out and setting: next, `COc1ccc(OCCCC(=O)OC(C)C(=O)Nc2ccccc2[N+](=O)[O-])cc1` (centres undefined): “inactive”; `NS(=O)(=O)c1ccc(NC(=S)Nc2ccc(Br)c(Cl)c2)cc1`: -5.41 (active); `CCOc1ccc(C(=O)NCCCN2CCCC2=O)cc1`: “inactive”.
Same read-out and setting: next, `Cc1cc(OC(C)C(=O)Nc2ccc(S(=O)(=O)Nc3onc(C)c3C)cc2)cc(C)c1Cl` (centres undefined): “inactive”; `C/C(=N/N1CCN(Cc2cccc3ccccc23)CC1)c1cccnc1`: “inactive”.
Still for that read-out and setting: as for `O=C(CN1CCN(c2ccccn2)CC1)NC1CCCCC1`, the figure is -5.03 (active); as for `CC(=O)c1c(C)[nH]c(C(=O)CN2C(=O)NC(C)(C)C2=O)c1C`, “inactive”; as for `COC(=O)c1sccc1NC(=O)CSc1ccccc1NS(=O)(=O)c1cc(Cl)ccc1Cl`, “inactive”.
In the case of `CC(Oc1ccccc1F)C(=O)NN` (centres undefined), the B-score result was “inactive”.
Still for that read-out and setting: next, `COc1cccc(N(CC(=O)Nc2cccc(N(C)S(C)(=O)=O)c2)S(C)(=O)=O)c1`: “inactive”; `Cc1cc(N2CCN(S(=O)(=O)c3ccc(C)c(C)c3)CC2)c2ccccc2n1`: “inactive”; `CCS(=O)(=O)c1ccc2c(c1)N(S(=O)(=O)c1ccccc1)CC(C(=O)O)O2` (centres undefined): -4.74 (active).
The same measure, in the same setting: as for `N=c1n(CCc2ccccc2)c2ccccc2n1Cc1ccccc1F`, the entry is “inactive”; as for `O=C(c1c(F)cccc1Cl)N1CCN(S(=O)(=O)c2ccc3c(c2)OCCCO3)CC1`, “inactive”.
For the compound `COc1cc(CCC(=O)Nc2ccncc2Cl)cc(OC)c1OC`, the B-score is -6.22 (active).
Same read-out and setting: next, `O=C(CSCc1ccc([N+](=O)[O-])cc1)NCCSCc1ccccc1`: “inactive”.
Turning to `COc1ccc(C(=O)NCCn2nc(C)cc2C)cc1OC1CCN(C(C)=O)CC1`, the B-score result is “inactive”.
In the case of `COc1ccc(CCNC(=O)C2CC3Cn4c(nc5cc(C)c(C)cc54)C3N2C)cc1` (centres undefined), the B-score entry is “inactive”.
On to `CCc1ccccc1NC(=O)c1ccc2c(c1)CCN2S(C)(=O)=O`, for which the B-score entry is “inactive”.
Regarding `O=C(CSc1nnc2n1CCCN2)c1ccccc1`, the B-score entry is “inactive”.
Take `COc1cc(C2/C(=C(\O)c3ccc4c(c3)CC(C)O4)C(=O)C(=O)N2Cc2ccco2)ccc1O` (centres undefined): the B-score is -5.81 (active).
In the case of `COc1c(Br)cc2c(C)c(C(=O)N3CCOCC3)oc2c1Br`, the B-score result is “inactive”.
On the same count and under the same terms, as for `O=C1CCCc2c1nc(-c1cccc(Cl)c1)n2O`, the figure is -7.62 (active); as for `COCCN(Cc1cc2cc3c(cc2nc1Cl)OCO3)C(=O)c1cccc(C)c1`, “inactive”.
Same read-out and setting: next, `O=C(N/N=C/c1cc(Cl)cc([N+](=O)[O-])c1O)C(O)(c1ccccc1)c1ccccc1`: “inactive”; `S=C(NCc1ccc(Cl)cc1)NC12CC3CC(CC(C3)C1)C2`: -5.44 (active).
As for `CN(C)S(=O)(=O)c1ccc(N2CCCC2)c(C(=O)NCc2ccccc2)c1`, the B-score entry is “inactive”.
As for `Cc1nc(CNS(=O)(=O)c2ccc(Oc3ccccc3)cc2)cs1`, the B-score entry was “inactive”.
The same measure, in the same setting: as for `CC1(C)Cc2cccc(OCC(=O)N3CCN(c4ccc([N+](=O)[O-])cc4)CC3)c2O1`, the entry is “inactive”; as for `CN1CCN(c2ccccc2NC(=O)COc2ccc(C3CCCCC3)cc2)CC1`, “inactive”.
On the same count and under the same terms, next, `CCCc1cc(=O)oc2c(C)c(OCC(=O)N3CCC(C(=O)O)CC3)ccc12`: “inactive”.
As to `CCOc1ccccc1C1CC(c2ccc(Cl)cc2)Nc2nc(N)nn21` (centres undefined), the B-score is -7.74 (active).
Still for that read-out and setting: next, `O=C(c1cc(-c2ccc(Cl)s2)nc2ccccc12)N1CCOCC1`: “inactive”; `COc1cc(N2CCCC2)c(OC)cc1/C=C(/C#N)c1cccc(Br)c1`: -7.19 (active); `CCCCCc1nnc(NC(=O)c2ccc(=O)n(C)n2)s1`: “inactive”.
For `CC(C)(C)c1ccc(C(CC(=O)O)NS(=O)(=O)Cc2ccccc2)cc1` (centres undefined), the B-score entry is “inactive”.
The same measure, in the same setting: as for `CN(C)CCCn1c(=O)n(Cc2ccccc2)c(=O)c2c3c(sc21)CCCCC3`, the entry is “inactive”.
Still for that read-out and setting: as for `C=C(C)C1CC=C(C)/C(=N/NC(=O)CCCNc2cccc(C)c2)C1` (centres undefined), the entry is “inactive”; as for `O=c1[nH]c(=O)c2nc3ccccc3nc2[nH]1`, -4.56 (active).
The same measure, in the same setting: next, `CC(NC(=O)CCCC1CCCCC1)c1ccc(S(N)(=O)=O)cc1` (centres undefined): “inactive”; `CCCCc1nc2cc(C(=O)N3CCCCC3CCO)ccc2o1` (centres undefined): “inactive”; `Cc1ccccc1S(=O)(=O)N1[C@@H](c2cccc(Cl)c2)C(C(=O)O)=CC[C@H]1c1ccc(Cl)cc1`: “inactive”.
Regarding `CCOc1ccc(CC(=O)Nc2ccc(S(=O)(=O)Nc3cc(C)on3)cc2)cc1OCC`, the B-score is -7.96 (active).
The same measure, in the same setting: next, `CCOc1ccccc1NC(=O)COc1ccc(S(=O)(=O)N2CCCC2)cc1`: “inactive”; `CCN1CCN(c2cc3nc(C)n(Cc4ccccc4)c(=O)c3cc2NC(=O)c2ccccc2F)CC1`: “inactive”.
As for `CN(c1cccc(NC(=O)c2ccc(CN3CCc4ccccc4C3)cc2)c1)S(C)(=O)=O`, the B-score result was “inactive”.
In the case of `Cc1ccc(-c2nn(C(C)(C)C)c3ncnc(N)c23)cc1`, the B-score is -4.54 (active).
With `C=CCN1CC(C)/C(=N\O)CC1C` (centres undefined), the B-score result was “inactive”.
As to `Cc1ccc(C)c(NC(=O)C2Cc3ccccc3CN2C(=O)OCc2ccccc2)c1` (centres undefined), the B-score result was “inactive”.
Still for that read-out and setting: next, `Cc1cc(Cl)ccc1NC(=S)NCCCN1CCCC1=O`: “inactive”; `Cc1cc(N2C(=O)C(O)=C(C(=O)c3ccc(C)o3)C2c2ccc(OCc3ccccc3)cc2)no1` (centres undefined): “inactive”.
As for `CCc1ccc(Nc2n[n+](-c3ccccc3)c(-c3cccc(Cl)c3Cl)s2)cc1`, the B-score result was “inactive”.
The same measure, in the same setting: as for `O=C(/C=C/c1ccc(N2CCOCC2)cc1)c1ccccc1`, the entry is “inactive”; as for `CCCCCCCCCCOC(=O)Cn1c(COc2cccc(OC)c2)[n+](C)c2ccccc21`, -13.2 (active).
Same read-out and setting: as for `O=C(COc1coc(CN2CCN(c3ccccc3)CC2)cc1=O)Nc1ccccc1F`, the entry is “inactive”.
As for `Cc1ccc(OCc2nc3ccccc3n2C)cc1`, the B-score entry was “inactive”.
Take `O=C(Cn1c(-c2cscn2)nc2ccccc21)Nc1ccc(Cl)cc1`: the B-score result is “inactive”.
Still for that read-out and setting: next, `c1cc(-n2cnnn2)ccc1NC1=NCCC1`: -5.5 (active).
`COCC(=O)Nc1ccc(Br)cc1`: the B-score entry is “inactive”.
With `NS(=O)(=O)c1ccc(CCNC(=S)Nc2ccc(S(N)(=O)=O)cc2)cc1`, the B-score entry was “inactive”.
For the compound `COc1ccc(S(=O)(=O)N2CCC(C(=O)NCCC(=O)NCc3cccc(OC)c3)CC2)cc1`, the B-score entry is “inactive”.
Consider `CC(C)c1ccc2c(c1)c(SC(C)(C)C)c(CC(C)(C)C(=O)O)n2Cc1ccc(Cl)cc1`, for which the B-score is -4.82 (active) and the result was inactive.
Regarding `O=C(N/N=C/c1ccccc1O)C1CCCC1`, the B-score was -4.79 (active).
The same measure, in the same setting: next, `CCCCC(O)(CCCC)C(=O)NN(C(=O)CCl)c1ccccc1`: “inactive”.
Same read-out and setting: as for `COC(=O)c1c(NC(=O)COc2ccc(Cl)cc2Cl)sc2c1CC(C)(C)NC2(C)C`, the entry is “inactive”.
Still for that read-out and setting: as for `CCOC(=O)c1cn(Cc2cccc(C)c2)nn1`, the figure is -5.74 (active).
On to `COc1ccc2c3c1O[C@H]1C[C@@H](O)C=C[C@@]31CCN(C)C2`, for which the B-score result is “inactive”.
Same read-out and setting: as for `C#CCOCCOCCOCCNc1nc(N2CCN(C(=O)C(Cc3ccc(O)cc3)n3cc(C(N)CC(C)C)nn3)CC2)nc(N2CCN(C(=O)C(Cc3ccc(O)cc3)n3cc(C(N)C(C)CC)nn3)CC2)n1` (centres undefined), the entry is “inactive”; as for `CCc1cc(=O)oc2cc(C)cc(OC(C)C(=O)O)c12` (centres undefined), “inactive”.
The same measure, in the same setting: next, `O=C(Nc1ccc(F)c([N+](=O)[O-])c1)C1CC(=O)N(Cc2ccccc2)C1` (centres undefined): “inactive”; `Oc1c(Cl)cc(Cl)c(Cl)c1Cc1c(O)c(Cl)cc(Cl)c1Cl`: -8.06 (active); `Cc1ccc(C)n1NC(=O)c1ccc([N+](=O)[O-])cc1`: “inactive”.
As to `COc1ccc(NS(=O)(=O)c2ccc(F)cc2F)cn1`, the B-score result is “inactive”.
The same measure, in the same setting: next, `COc1cc2c(cc1O)C(SC)=NC(C)(C)C2`: -5.85 (active); `COc1ccc(C)cc1NC(=S)N1CCOCC1`: “inactive”.
The same measure, in the same setting: next, `COc1cccc(-c2cc(C(=O)N/N=C/c3ccc(OC)c(COC(C)=O)c3)c3ccccc3n2)c1`: -7.49 (active); `Brc1ccc2c(c1)[C@H]1OCC[C@H]1[C@@H](c1cccs1)N2`: “inactive”.
Same read-out and setting: next, `CC1CCC(NC(=O)CN(C)S(=O)(=O)c2ccc3c(c2)c(=O)n(C)c(=O)n3C)CC1` (centres undefined): “inactive”; `CCc1ccc(C(=O)NC(=S)Nc2ccccc2N2CCOCC2)cc1`: “inactive”.
In the case of `O=C1CCC(C(=O)N2CCCCO2)CN1Cc1cccc(C(F)(F)F)c1` (centres undefined), the B-score entry is “inactive”.
As for `O=C(CN1CCN(c2ccc(Cl)cc2)CC1)c1ccccc1`, the B-score entry was “inactive”.
Consider `CN(CCc1ccccn1)C(=O)CCC1CCCN(Cc2ccccc2OC(F)F)C1` (centres undefined), for which the B-score result is “inactive”.
On to `O=C(O)c1ccc2c(c1)C(=O)N(c1ccc(/C=C/C(=O)c3ccccc3)cc1)C2=O`, for which the B-score is -6.62 (active).
For the compound `C/C(=N/O)c1ccc(N2C(=O)C3C4C=CC(C3C2=O)C2C3C(=O)N(c5ccc(/C(C)=N/O)cc5)C(=O)C3C42)cc1` (centres undefined), the B-score entry is “inactive”.
On to `CC(=O)Nc1ccc(Oc2ccc3c(c2)C(=O)NC3=O)cc1`, for which the B-score entry is “inactive”.
As to `O=[N+]([O-])c1ccc(Oc2ccc(F)cc2Br)c2ccncc12`, the B-score entry was “inactive”.

These data come from PubChem BioAssay AID588676 (Johns Hopkins Ion Channel Center, 2011).
